# AddAB inh: less growth of phage-infected E. coli with AddAB. E. coli expressing H. pylori AddAB, absorbance growth. AID 435030. 330,000 compounds, 0.29% hits. inhibition, % at 11.9 µM; in the data active means inhibition above about 12%;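 further: 0% = vehicle wells of infected cells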
# E coli growth-1: bacterial growth inhibition, counter-screen for AddAB inhibitors; E. coli V3065 growth, OD600 absorbance, 18 h; inhibition, % at 11.9 µM; 330,000 compounds, 0.27% hits; AID 449728;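 active means inhibition above the campaign's mean inhibition across all tested compounds plus 3 SD, cut at about 9.9% in these data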;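 further: uninfected addAB+ strain grown without phage in ampicillin broth; 0% = DMSO wells and 100% = ciprofloxacin 0.95 µg/ml wells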
# E coli growth-2: blocks Escherichia coli growth. OD600, 23 h; stronger effect = lower value. OD600 absorbance (no concentration beside the values). 330,000 compounds, 0.21% hits. AID 1053175;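 active means OD600 absorbance below the run mean of sample wells minus 3.6 SD, in any replicate, cut at about 0.56 in these data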
# Tat transport: inhibitors of E. coli Tat protein transport | 340,000 compounds, 0.036% hits | E. coli MC4100 TorA-mCherry Tat export, fluorescence | inhibition, % at 10 µM;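 active means mean replicate inhibition at least 50% and at least half of replicates individually reaching 50%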;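 further: exported cargo escapes ClpAP degradation while cytoplasmic cargo is degraded and loses fluorescence; 0% = median of neutral control wells and 100% = median of NaSCN control wells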
# phage Ecoli inh: E. coli growth loss with phage present; growth absorbance; 360,000 compounds, 0.26% hits; inhibition, % at 11.9 µM; AID 651602; in the data active means inhibition above about 11%
# An asterisk follows results filed as active; nt = no result shown. Only some compounds are listed: those with a hit (about 0.5% of all), similar ones and a draw of the others.
SMILES,AddAB inh,E coli growth-1,E coli growth-2,Tat transport,phage Ecoli inh
Cn1nnnc1SCC1=C(C(=O)O)N2C(=O)C(NC(=O)C3CC3c3ccccc3)C2SC1 (stereo not drawn),1,1,0.64,-22,4
COc1c(OC)c(O)c2c(=O)c(O)c(-c3ccccc3)oc2c1OC,7,1,0.65,2,5
CC(=O)NC(CC(=O)N(C)Cc1c(F)cccc1Cl)c1ccccc1 (stereo not drawn),2,3,0.69,5,1
Cc1ccc(/C=N/NC(=O)C2(C)CC2(Br)Br)cc1 (stereo not drawn),0,3,nt,3,2
Cc1ccc(-c2cc(C(F)(F)F)n3ncc(C(=O)O)c3n2)cc1,nt,nt,0.76,4,2
CCCCCCCCCCCCCCCC[n+]1ccc(C(N)=O)cc1,-1,-3,0.32*,51*,5
C#Cc1ccc(C2C=C(C(=O)Nc3ccccc3)OC(OCc3ccc(CO)cc3)C2)cc1 (stereo not drawn),nt,nt,0.7,nt,nt
COc1ccc(-n2nc(C(=O)NCC(=O)Nc3cccc(NC(C)=O)c3)c3ccccc3c2=O)cc1,1,-2,0.57*,-16,-5
CCN1/C(=C/c2ccc3ccccc3[n+]2CC)C=Cc2ccccc21,10,11*,nt,-15,12*
Oc1ccc(Cl)c2cccnc12,nt,nt,0.29*,1,1
O=C(Cc1ccc([N+](=O)[O-])cc1)NCc1cccnc1,4,-4,0.61,-18,0
CCN1/C(=C/C=C/C=C/c2sc3ccccc3[n+]2CC)Sc2ccccc21,23*,20*,nt,nt,nt
Nc1ncnc2c1ncn2C1CCCO1 (stereo not drawn),0,0,0.68,-1,3
Cc1cccnc1Nc1nc(-c2ccccn2)cs1,3,2,0.5*,-3,3
CC(=O)OCC1=C(C(=O)O)N2C(=O)[C@@H](NC(=O)CSc3ccncc3)[C@H]2SC1,nt,nt,0.22*,-8,6
CCc1ncc(C)nc1CC,5,-2,0.77,55*,1
CCn1cc(C(=O)O)c(=O)c2cc(S(=O)(=O)N3CCCCCC3)ccc21,0,1,0.6,1,-2
COc1ccc(C(=O)NN=Cc2ccc3cccc(OCc4ccccc4)c3n2)cc1,nt,nt,0.76,nt,nt
CCn1cc(C(=O)O)c(=O)c2cnc(N3CCNCC3)nc21,102*,103*,nt,nt,nt
CC(=O)NC(c1cc(Cl)c2cccnc2c1O)C(C)C (stereo not drawn),4,-1,0.67,0,8
CC(N)=C(C#N)C(=O)CN1CCCCC1,nt,nt,0.66,nt,nt
CC1CCCCC1NC(=O)C1CCN(S(=O)(=O)c2ccc(-n3cnnn3)cc2)CC1 (stereo not drawn),10,38*,0.77,6,3
OC(CNCC(c1ccc(Cl)cc1Cl)c1c[nH]c2ccccc12)c1ccccc1 (stereo not drawn),-1,-3,0.45*,-15,4
Cc1ccc(-n2[nH]c(C)c(C=Nc3ccc(S(=O)(=O)Nc4nccs4)cc3)c2=O)c(C)c1,13*,6,0.61,nt,nt
CCN(CC)S(=O)(=O)c1cccc(NC(=O)CC2CCCC2)c1,2,1,0.7,25,1
SMILES,AddAB inh,E coli growth-1,E coli growth-2,Tat transport,phage Ecoli inh
O=C(CC1CC=CCCC(=O)OC(c2ccccc2)CNC1=O)NCCO (stereo not drawn),nt,nt,0.69,nt,nt
CCn1cc(C(=O)NN)c(=O)c2cc(F)c(N3CCCCC3)cc21,nt,nt,0.68,-7,-1
COc1ccc(CC(N)C(=O)NC2C(CO)OC(n3cnc4c(N(C)C)ncnc43)C2O)cc1 (stereo not drawn),nt,nt,0.3*,nt,nt
CCNC(=S)NNC(=O)c1ccccn1,4,0,0.58,-19,-1
CCCCCCCCCn1c2c(c(=N)c3c1CCC3)CCCC2,nt,nt,0.43*,30,nt
CC1CN(CCc2ccccc2)C(=O)C1CC(=O)NCc1ccccc1 (stereo not drawn),nt,nt,0.62,nt,nt
CC(=O)NC(CC(=O)N(C)Cc1cccc(Cl)c1Cl)c1ccccc1 (stereo not drawn),1,3,0.54*,-8,2
Nc1nc(Nc2cccc(F)c2)nc2ccccc12,2,1,0.47*,7,6

# Source: PubChem (several laboratories)
